Assay outcomes: PubChem BioAssay, National Center for Advancing Translational Sciences (NCATS)
HCV inhibitor = blocks hepatitis C virus. Huh7.5.1 HCVcc-Cre infection, luciferase reporter, 44 h. Potency, µM (highest dose often 41.8 µM), hits mostly inhibitors. 3.4% of 340,000 active; active = well fitted inhibition curve with a large enough effect; inconclusive = small, poorly fitted or top-dose-only effect, or another doubt; inactive = no such curve, though single readings can be large or run the other way
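Luciferase read-out (15 sec integration) after a 15 min room-temperature substrate step quantifies HCVcc-Cre infection. Cells, 1,000 per well, had compound added 4 h post-plating, then virus at ~0.5 moi, and were cultured 44 h.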
LASV entry inh = Lassa virus entry inhibition. Potency, µM (doses to about 37.9 µM), most hits filed as inhibitors. 1.2% of 300,000 active. Lassa virus pseudotype entry inhibition, cell reporter; calls by dose curve; tested in HEK293 cells; note: nearly all actives have a fitted effect of over 50% in size
VACV mCherry inh = inhibitors of vaccinia virus infection (mCherry reporter signal) | Vaccinia virus mCherry reporter infection, fluorescence | 0.63% of 310,000 active | Potency, µM (series often up to 36.5 µM), actives largely listed as inhibitors; calls by dose curve; tested in A549 cells; note: nearly all actives have a fitted effect of over 35% in size
HCMV inh = human cytomegalovirus inhibition | HFF cells, HCMV-luciferase reporter, 72 h; active compounds read low | activity change, negative = inhibition, % at 57.5 µM | 4.5% of 410,000 active | AID 1259415; in the data active = activity change below about -60%; inconclusive = no clear call, values can overlap the other calls; inactive = above about -39%
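After 16 h attachment at 37C, HFF cells received test compound and HCMV-luciferase (1 PFU/cell); reporter luminescence read 72 h later, data normalized against buffer-only and known inhibitor Salinomycin.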
VACV Venus inh = vaccinia inhibition (Venus reporter). Vaccinia virus Venus reporter expression, fluorescence. Potency, µM (highest dose often 36.5 µM), hits mostly inhibitors. 0.46% of 330,000 active; calls by dose curve; tested in A549 cells; note: nearly all actives have a fitted effect of over 30% in size
Marburg entry inh = blocks Marburg virus binding to or entry into cells. Potency, µM (titrated, usually from 37.8 µM), actives largely listed as inhibitors. 1.8% of 300,000 active. Marburg virus pseudotyped entry inhibition, cell reporter; calls by dose curve; tested in HEK293 cells
Each line names hits and unclear results; the compound was inactive in the other large screens. The list is not random: actives were taken first. Their share in the collection is about 7.8%.

N#Cc1ccc(NC(=O)COCc2cc(-c3ccc4c(c3)OCO4)on2)cc1	none (no result: HCV inhibitor, Marburg entry inh)
CCCN(CCC)C(=O)c1oc2ccccc2c1NC(=O)Cc1cccc(OC)c1	HCV inhibitor 11µM (no result: LASV entry inh, VACV mCherry inh, VACV Venus inh, Marburg entry inh)
Cc1ccc(NC(=O)c2ccc(N3CCOCC3)c([N+](=O)[O-])c2)cc1S(=O)(=O)N1CCOCC1	HCV inhibitor 3.55µM, HCMV inh -97.9, Marburg entry inh inconclusive
COCC(C)n1c(C)cc(C(=O)COC(=O)c2c(C)nn(-c3ccccc3)c2C)c1C (configuration not stated)	HCV inhibitor inconclusive, LASV entry inh inconclusive, VACV mCherry inh inconclusive, Marburg entry inh inconclusive
Cc1cccc(-c2noc(-c3ccc(N4CCCC4)c([N+](=O)[O-])c3)n2)c1	HCMV inh -74, Marburg entry inh inconclusive (no result: HCV inhibitor)
COCCCNCCCCOc1cccc(Br)c1	HCV inhibitor inconclusive, Marburg entry inh inconclusive
Cc1cc(Br)ccc1OCCCCNC(C)(C)C	HCV inhibitor 12.6µM, VACV mCherry inh inconclusive, Marburg entry inh inconclusive
CC1O[C@@H](OC2CC(O)[C@@]3(CO)C4C(O)C[C@@]5(C)C(C6=CC(=O)OC6)CC[C@]5(O)C4CC[C@]3(O)C2)C(O)C(O)C1O (some centres not stated)	VACV mCherry inh 0.316µM, VACV Venus inh 0.282µM (no result: HCV inhibitor, LASV entry inh, HCMV inh, Marburg entry inh)
O=C(NC(=S)N(CCc1ccccc1)CCc1ccccc1)c1ccco1	LASV entry inh 8.9µM, Marburg entry inh inconclusive
O=C(CN1CCC(NC(=O)Cc2ccccc2)CC1)Nc1ccccc1Br	HCV inhibitor inconclusive, LASV entry inh inconclusive, HCMV inh -64 (no result: VACV mCherry inh, VACV Venus inh)
COc1ccc(C2(N3CCN(c4cccc(C)c4C)CC3)C(=O)c3ccccc3C2=O)cc1	none (no result: HCV inhibitor)
COc1cccc(-n2nnnc2S(C)(=O)=O)c1	HCV inhibitor inconclusive, LASV entry inh 8.9µM, VACV mCherry inh inconclusive, VACV Venus inh inconclusive, Marburg entry inh inconclusive (no result: HCMV inh)
Nc1ccc2[nH]ncc2c1	HCMV inh -61.3
CCOc1cc(/C=C/C(=O)OCC(=O)NC2CCS(=O)(=O)C2)ccc1OCc1ccccc1 (configuration not stated)	HCV inhibitor 13µM
CC1=C2CCC[C@]3(C)CCOC23C=CC1=O (some centres not stated)	none (no result: HCV inhibitor, LASV entry inh, VACV mCherry inh, VACV Venus inh, Marburg entry inh)
CC1(c2ccc(Cl)cc2)NC(=O)N(CC(=O)N2CCCC2)C1=O (configuration not stated)	HCV inhibitor 15.8µM (no result: VACV mCherry inh, VACV Venus inh)
O=C(CCn1c(=O)c2cccn2c2ccc(F)cc21)NCc1cccc(F)c1	HCV inhibitor inconclusive (no result: LASV entry inh, Marburg entry inh)
O=C(Nc1cccc(Cl)c1)Nc1csc([N+](=O)[O-])c1	HCV inhibitor inconclusive, LASV entry inh inconclusive, HCMV inh -97, Marburg entry inh inconclusive
CN(C)S(=O)(=O)c1cccc(C(=O)NCC(=O)NC2CCN(Cc3ccccc3)CC2)c1	none
COC(=O)c1ccccc1NC(=S)NC(NC(=O)COc1ccccc1)C(Cl)(Cl)Cl (configuration not stated)	HCMV inh -102, Marburg entry inh inconclusive
O=C(CCCn1c(=S)[nH]c2ccsc2c1=O)Nc1ccc2c(c1)OCCO2	HCMV inh -75.2 (no result: LASV entry inh)
COC(=O)CCn1nnc(-c2ccc(C(C)C)cc2)n1	LASV entry inh inconclusive, HCMV inh -62, Marburg entry inh inconclusive (no result: VACV mCherry inh, VACV Venus inh)
O=C(O)Cn1c2ccccc2c2ccccc21	HCV inhibitor 3.98µM
Cc1cccc(OCCNC(=O)c2cc(C3CC3)nc3c2cnn3C(C)C)c1	none (no result: HCV inhibitor, LASV entry inh, Marburg entry inh)
COc1ccc(S(=O)(=O)N2CCC(C(=O)Nc3ccc(Oc4ccccc4)cc3)CC2)cc1OC	none (no result: HCV inhibitor)
O=C(NN=Cc1cc(Cl)ccc1[N+](=O)[O-])c1cccc2ccccc12	none
COc1ccc(-c2cc(C(F)(F)F)n3nc(C)c(-c4ccccc4)c3n2)cc1OC	none (no result: HCV inhibitor)
N/C(=N\OC(=O)c1ccccc1Cl)c1ccncc1	HCV inhibitor inconclusive, HCMV inh -99.5, Marburg entry inh inconclusive
CCn1c(SCC(=O)c2[nH]c(C)c(C(C)=O)c2C)nnc1-c1cccs1	HCV inhibitor inconclusive, HCMV inh -93 (no result: VACV mCherry inh, VACV Venus inh)
CCOC(=O)C1CCCN(S(=O)(=O)c2csc(C(N)=O)c2)C1 (configuration not stated)	none (no result: HCV inhibitor, Marburg entry inh)
O=C1N/C(=C\c2ccc(O)cc2)C(=O)c2ccccc21	HCV inhibitor 11µM, LASV entry inh inconclusive, Marburg entry inh inconclusive (no result: VACV mCherry inh, HCMV inh, VACV Venus inh)
COc1cccc([C@H]2C(C(=O)c3sc(C)nc3C)=C(O)C(=O)N2CCN2CCOCC2)c1OC	none (no result: HCV inhibitor, LASV entry inh, VACV mCherry inh, HCMV inh, VACV Venus inh)
COc1cccc(C2(CC(=O)N3CCCCC3CO)CC(=O)N(C)C2=O)c1 (configuration not stated)	none (no result: HCV inhibitor, LASV entry inh, HCMV inh, Marburg entry inh)
CCOc1cc(NS(=O)(=O)c2ccc(NC(C)=O)cc2)c(OCC)cc1NC(=O)c1cccs1	VACV mCherry inh inconclusive, HCMV inh -79.4
COc1ccccc1CN(Cc1ccco1)c1cnc(S(C)(=O)=O)nc1C(=O)Nc1cc(C)ccc1C	LASV entry inh inconclusive, Marburg entry inh inconclusive (no result: HCV inhibitor)
N#Cc1c(N)n(-c2cccc(Cl)c2)c2nc3ccccc3nc12	none (no result: HCV inhibitor)
Cc1ccc([N+](=O)[O-])cc1N/C=C/C(=O)c1ccco1	HCV inhibitor 6.3µM, LASV entry inh 12µM, Marburg entry inh inconclusive
Cc1ccc(-c2nc3c(=O)n(C)c(=O)nc-3n(C)n2)cc1	VACV mCherry inh 2.8µM, VACV Venus inh 0.89µM (no result: HCV inhibitor, LASV entry inh, HCMV inh, Marburg entry inh)
COc1cccc(-c2nnc(NC(=O)CCS(=O)(=O)c3ccc(C)cc3)o2)c1	VACV mCherry inh 10µM, VACV Venus inh inconclusive, Marburg entry inh inconclusive
CN(C)CCNC(=O)c1ccc2c(c1)N(Cc1c(F)cccc1Cl)C(=O)c1ccccc1S2	LASV entry inh inconclusive, HCMV inh inconclusive, Marburg entry inh inconclusive (no result: HCV inhibitor)
COc1cc(C)ccc1Oc1ccc2c(-c3ccccc3)noc2n1	none (no result: HCV inhibitor, LASV entry inh, VACV mCherry inh, VACV Venus inh, Marburg entry inh)
O=c1oc2ccccc2c(Cl)c1CN1CCCCC1	HCV inhibitor inconclusive, HCMV inh -63.6 (no result: LASV entry inh, VACV mCherry inh, VACV Venus inh, Marburg entry inh)
CCOC(=O)C(Cc1ccccc1)(Nc1ccccc1)C(O)c1ccc([N+](=O)[O-])cc1 (configuration not stated)	none (no result: HCV inhibitor, LASV entry inh, VACV mCherry inh, VACV Venus inh, Marburg entry inh)
COc1ccc(-c2oc3ncnc(NCCN4CCOCC4)c3c2-c2ccc(OC)cc2)cc1	HCV inhibitor inconclusive, LASV entry inh inconclusive, Marburg entry inh inconclusive (no result: HCMV inh)
